# Shown is part of a subset that was picked to be rich in hits.
# DT40 TDP1 CPT: qHTS for Inhibitors of human tyrosyl-DNA phosphodiesterase 1 (TDP1): qHTS in cells in presence of CPT; chicken DT40 Tdp1-/-;hTDP1 cells + 20 nM CPT, ATP luminescence, 48 h; Potency, µM (doses to about 46.2 µM), actives largely listed as inhibitors; hit rate 12% among 420,000; further: nearly all actives have a fitted effect of over 55% in size
#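 Chicken DT40 Tdp1-/- cells complemented with human TDP1, 400 cells/well, exposed to compounds plus 20 nM camptothecin for at least 48 h at 37 C; viability read as ATP content by CellTiter-Glo luminescence.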
# 12-LOX inh: Primary qHTS assay for inhibitors of human arachidonate 12S-lipoxygenase (ALOX12): Round 2 | Potency, µM (top dose mostly 108 µM), usual class: inhibitors | AID 1671190, 2021 | Polyunsaturated fatty acid lipoxygenase ALOX12 (Homo sapiens), P18054 | hit rate 1.1% among 580,000 | purified 12hLO, xylenol orange hydroperoxide absorbance
# Target sequence (P18054 whole entry, looked up): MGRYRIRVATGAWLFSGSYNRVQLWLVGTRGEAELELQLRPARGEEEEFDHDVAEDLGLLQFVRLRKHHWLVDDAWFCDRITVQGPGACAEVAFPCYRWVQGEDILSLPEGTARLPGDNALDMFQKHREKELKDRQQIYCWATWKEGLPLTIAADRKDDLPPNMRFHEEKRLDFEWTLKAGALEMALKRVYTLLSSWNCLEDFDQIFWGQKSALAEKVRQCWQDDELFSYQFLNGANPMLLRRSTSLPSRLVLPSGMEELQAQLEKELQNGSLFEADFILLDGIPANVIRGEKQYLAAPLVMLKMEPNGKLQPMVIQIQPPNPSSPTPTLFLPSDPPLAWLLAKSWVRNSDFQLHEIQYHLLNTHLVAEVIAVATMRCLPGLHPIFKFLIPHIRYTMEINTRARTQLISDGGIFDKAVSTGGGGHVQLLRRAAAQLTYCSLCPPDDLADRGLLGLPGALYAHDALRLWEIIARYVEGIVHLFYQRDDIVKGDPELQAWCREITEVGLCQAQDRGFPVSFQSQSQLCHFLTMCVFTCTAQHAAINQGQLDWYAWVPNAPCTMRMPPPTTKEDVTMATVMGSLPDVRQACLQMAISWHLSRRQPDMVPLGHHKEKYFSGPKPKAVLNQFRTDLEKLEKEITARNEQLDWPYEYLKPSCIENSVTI
#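 Hydroperoxide product was detected by ferrous iron/xylenol orange as the 573 to 405 nm absorbance ratio. Arachidonic acid at 40 uM (final) was turned over for 30 min at room temperature by 150 nM human 12hLO, pH 7.0 Hepes buffer, after 15 min compound preincubation.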
# IL1B secr inh: qHTS for Inhibitors of Inflammasome Signaling: IL-1-beta AlphaLISA Primary Screen. hit rate 4.7% among 360,000. AID 743279, 2014. THP-1 LPS/ATP IL-1B secretion, AlphaLISA, 16 h; active compounds read low. activity change, % at 57.5 µM; in the data active means activity change below about -50%; inconclusive means mostly about -30% to -49%
#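 Secreted IL-1B measured by AlphaLISA bead assay after 16 h compound exposure of THP-1 cells; compounds (final up to 57.5 uM) added 1 h before LPS (250 ng/mL) and ATP (1.25 mM) stimulation; lower signal means less secretion.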
# HT1080NT lethal: qHTS for induction of synthetic lethality in tumor cells producing 2HG: qHTS for the HT-1080-NT fibrosarcoma cell line | Potency, µM (titrated, usually from 46.1 µM), actives largely listed as cytotoxic | HT-1080-NT fibrosarcoma viability, CellTiter-Glo ATP luminescence, 48 h | hit rate 1.6% among 360,000;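 further: NT is the 2HG producing partner of a matched IDH1 knockdown line; nearly all actives have a fitted effect of over 55% in size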
#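 Compounds were tested in concentration-response format on HT-1080-NT cells for 48 hours at 37 degrees C. Cell viability came from CellTiter-Glo luminescence; curves were classified by r2, response magnitude and activity.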
# HT1080 IDH1KD tx: qHTS for induction of synthetic lethality in tumor cells producing 2HG: qHTS for the HT-1080-IDH1KD cell line; HT-1080 IDH1 knockdown viability, ATP luminescence, 48 h; Potency, µM (doses to about 46.1 µM), usual class: cytotoxic; hit rate 2% among 360,000; AID 686971, 2013
#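 Viability of IDH1-knockdown HT-1080 fibrosarcoma cells was assessed by CellTiter-Glo after 48 h at 37 °C with titrated compound; concentration-effect curves were classified by fit quality and response size.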
# TDP1 cell noCPT: qHTS for Inhibitors of human tyrosyl-DNA phosphodiesterase 1 (TDP1): qHTS in cells in absence of CPT; DT40 Tdp1-/- hTDP1 cells, no CPT, ATP luminescence, 48 h; Potency, µM (titrated, usually from 46.2 µM), actives largely listed as inhibitors; hit rate 15% among 420,000; further: nearly all actives have a fitted effect of over 55% in size
#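 Chicken DT40 Tdp1-/- cells complemented with human TDP1, screened without camptothecin (DMSO vehicle only), 400 cells/well. Compounds pin-transferred, cells incubated at 37 °C for at least 48 hr. Growth read as ATP-dependent luminescence (CellTiter-Glo, 30 min at RT).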
# Hits are given with their value; n = inactive; u = inconclusive; x = no result given; [ ] = another dose, or the depositor's remark. Unless noted, the call rests on the fitted dose curve; in most records, active means well fitted curve in the direction sought with a large enough effect; inconclusive means small, poorly fitted or top-dose-only effect, or another doubt; inactive means no such curve, though single readings can be large; an effect the other way counts as inactive or inconclusive.
SMILES,DT40 TDP1 CPT,12-LOX inh,IL1B secr inh,HT1080NT lethal,HT1080 IDH1KD tx,TDP1 cell noCPT
CCCCSc1nc2sc3c(c2c(=O)n1-c1ccc(OC)cc1)CCN(C)C3,u,u,n,n,n,u
c1ccc(Oc2cccc(-c3nc4ccccc4s3)c2)cc1,x,n,x,x,x,x
CCOc1ccc(CC(=O)N2CCc3cc(OC)c(OC)cc3C2COc2ccc3c(C)cc(=O)oc3c2)cc1 (stereo not given),n,u,x,x,x,n
O=C(c1ccc(C(F)(F)F)cc1)N1CCN(C2CC2)CC1,x,n,x,x,x,x
NC(=S)N/N=C/c1cccnc1,n,x,x,x,x,n
Cn1cnc([N+](=O)[O-])c1Oc1cccc(O)c1,u,n,-105,n,n,23µM
O=C(Nc1cccc(-c2csc(Nc3cccc(C(F)(F)F)c3)n2)c1)c1ccccc1,u,n,n,n,u,u
CN1CCN(C(=O)CN2CCN(C(C(=O)O)c3cn(C)c4cc(C(=O)O)ccc34)CC2)CC1 (stereo not given),x,n,x,x,x,x
CCN(CC)CCNC(CC(=O)Nc1ccc(Cl)cc1Cl)C(=O)O (stereo not given),n,n,n,n,n,n
CCOc1ccc(CCN2C(=S)N([C@@H](CC(C)C)CN3CCCC3CN3C(=S)NC[C@@H]3CC(C)C)C[C@@H]2CC(C)C)cc1 (stereo not given in full),u,u,n,n,n,18µM
Cc1ccc(CSc2nnc(CCCCCNC(=O)OC(C)(C)C)o2)cc1,23.1µM,n,u,n,u,18.4µM
Cc1cc2nc(N3CCN(C(=O)c4cccs4)CC3)sc2cc1C,n,n,n,n,n,u
Cc1cc(C)c2nc(N3CCC(C(=O)N4CCCC4)CC3)sc2c1,u,n,n,u,n,u
COc1ccc(/C=C/C(=O)N(c2ccccn2)C2CCCCC2)cc1OC,23µM,n,n,n,n,u
O=C(CSc1n[nH]c(=O)[nH]c1=O)Nc1cccc(S(=O)(=O)N2CCOCC2)c1,n,n,n,n,n,n
COc1ccc(C(=O)NCCn2cc(SCC(=O)NCCc3ccc(OC)c(OC)c3)c3ccccc32)cc1,18.4µM,n,x,x,x,16.4µM
CCc1ccccc1OCC(=O)Nc1cc(S(=O)(=O)N(CC)CC)ccc1N1CCOCC1,21µM,n,n,n,n,16µM
CCN1CCN(CCCNC(=O)c2ccc3c(c2)N(Cc2ccc(C)cc2)CCS3)CC1,u,x,n,u,u,u
COc1ccc(S(=O)(=O)Oc2ccc3oc(=O)cc(-c4cc5cccc(OC)c5o4)c3c2)cc1,x,n,x,x,x,x
Cc1[nH]c(SC(C)C(=O)Nc2cccc(S(=O)(=O)N3CCCCC3)c2)nc1Cc1ccccc1 (stereo not given),x,n,x,x,x,x
CCCCNC(=O)CSc1cc(C)c2cccc(C)c2n1,x,n,x,x,x,x
COc1ccccc1NC(=O)CN1CCN(CC(=O)Nc2ccc(F)cc2F)CC1,n,n,n,n,n,n
CCc1ccc(NC(=O)CSc2nc(=O)n(Cc3cccnc3)c3c2CCC3)cc1,u,n,x,x,x,16µM
COc1ccccc1OCc1nc(C#N)c(N2CCN(C)CC2)o1,x,n,x,x,x,x
CCn1c(SCC(=O)NCCc2ccccc2)nc2sc3c(c2c1=O)CCN(C)C3,u,n,n,n,n,u
SMILES,DT40 TDP1 CPT,12-LOX inh,IL1B secr inh,HT1080NT lethal,HT1080 IDH1KD tx,TDP1 cell noCPT
CN(Cc1ccco1)C(=O)c1cc(-c2ccccn2)nc2ccccc12,x,n,x,x,x,x
CCCCCc1c(-c2ccccc2OC)ncn1CCc1ccccc1OC,5.17µM,n,-94.7,16.4µM,16.4µM,5.17µM
O=C(Nc1ccc(O)cc1)c1ccccc1OCc1ccccc1,u,u,-71,n,n,u
CCN(C(=O)C1CCC(=O)N(CCc2ccc(Cl)cc2)C1)C(C)C (stereo not given),x,n,x,x,x,x
CC(C)Nc1nc(C(=O)Nc2ccc3cc[nH]c3c2)cs1,x,n,x,x,x,x
Cc1nn2c(-c3cccc(NC(=O)CN4CCOCC4)c3)nnc2c2ccccc12,29µM,n,x,n,n,13µM
CCn1c(/C=N/c2nc3ccccc3n2C)nc2ccccc21,n,n,n,u,u,n
CCN1CCN(c2cc(C)c3cc(NC(=O)c4ccncc4)ccc3n2)CC1,u,n,n,n,n,u
CN(C)S(=O)(=O)c1ccc(NC(=O)CNc2cc(S(=O)(=O)N3CCCC3)ccc2OCC(F)(F)F)cc1,21µM,n,n,n,n,18µM
Cc1cc(C)cc(C(=O)NC(C)C(=O)N2CCC3(CC2)NCCc2[nH]cnc23)c1 (stereo not given),x,n,x,x,x,x
CC(=O)Nc1nc2ccccc2n1CCOc1ccccc1,u,n,n,n,n,u
CC1(C)C(=O)Nc2ccccc2N1C(=O)CSc1nc(-c2ccccc2)cs1,u,u,u,n,n,15µM
CC(C)Oc1ccc(F)cc1-c1cc(C(=O)NC2CCCCC2)[nH]n1,u,n,n,n,n,15µM
Cc1ccc(Cl)c(Cn2cnc3c(cnn3C(C)(C)C)c2=O)c1F,x,n,x,x,x,x
CC(CCc1ccccc1)NC(=O)N1CCN(S(=O)(=O)c2ccc(F)cc2)CC1 (stereo not given),x,n,x,x,x,x
Cc1ccc(-n2cc(-c3ccccc3)c3c(NN4CCOCC4)ncnc32)cc1,21µM,n,n,n,n,23µM
CCOC(=O)C1=C(COc2ccccc2)NC(=O)NC1c1ccc2ccccc2c1 (stereo not given),18µM,u,n,u,n,21µM
CN(C)c1ccc(O)c2c1CC1CC3C(N(C)C)C(=O)C(C(N)=O)=C(O)[C@@]3(O)C(=O)C1=C2O (stereo not given in full),2.06µM,n,n,x,x,1.84µM
COC(=O)[C@@]12C[C@@H](CC(=O)NCCCCc3ccccc3)C(=O)N(Cc3ccco3)C1=CCC(C)(C)C2,16µM,n,u,n,u,u
O=C(c1ccc(C(F)(F)F)s1)N1CCc2c(nc(-c3ccccc3)[nH]c2=O)C1,x,n,x,x,x,x
O=C(C[n+]1cccc2ccccc21)c1ccc([N+](=O)[O-])cc1,21µM,u,n,n,u,u
CCN(CC)C(=O)c1oc2ccccc2c1NC(=O)c1c(F)cccc1F,x,n,x,x,x,x
Cc1ccc(S(=O)(=O)/N=C(/Nc2ccc([N+](=O)[O-])cc2[N+](=O)[O-])c2ccccc2)cc1,u,u,-67,n,n,u
CC(=O)Nc1ccc(NS(=O)(=O)c2cc(-c3cnc(C4CC4)o3)ccc2C)cc1,2.9µM,n,n,n,n,2.3µM
COc1cc(C(=O)NC2(C(F)(F)F)NC(=O)N(c3ccccc3F)C2=O)cc(OC)c1OC (stereo not given),x,n,x,x,x,x

# Screens deposited in PubChem by National Center for Advancing Translational Sciences (NCATS).
